Screening results: PubChem, The Scripps Research Institute Molecular Screening Center
Compounds with a hit are over-represented: about 2.1% of the library has one in this group of screens.
NOTCH ag – NOTCH pathway agonism; hit rate 0.4% among 15,000; activation, % at 2.5 µM; AID 434982; NOTCH signaling luciferase reporter cells, luminescence; in the data active = activation above about 2.2%
Nox1 inhibitor – inhibitors of human NADPH oxidase 1 (Nox1); Q9Y5S8; HT29 cells, luminol chemiluminescence ROS; inhibition, % at 6.7 µM; hit rate 0.81% among 16,000; AID 1792
Target sequence (Q9Y5S8 whole entry, looked up): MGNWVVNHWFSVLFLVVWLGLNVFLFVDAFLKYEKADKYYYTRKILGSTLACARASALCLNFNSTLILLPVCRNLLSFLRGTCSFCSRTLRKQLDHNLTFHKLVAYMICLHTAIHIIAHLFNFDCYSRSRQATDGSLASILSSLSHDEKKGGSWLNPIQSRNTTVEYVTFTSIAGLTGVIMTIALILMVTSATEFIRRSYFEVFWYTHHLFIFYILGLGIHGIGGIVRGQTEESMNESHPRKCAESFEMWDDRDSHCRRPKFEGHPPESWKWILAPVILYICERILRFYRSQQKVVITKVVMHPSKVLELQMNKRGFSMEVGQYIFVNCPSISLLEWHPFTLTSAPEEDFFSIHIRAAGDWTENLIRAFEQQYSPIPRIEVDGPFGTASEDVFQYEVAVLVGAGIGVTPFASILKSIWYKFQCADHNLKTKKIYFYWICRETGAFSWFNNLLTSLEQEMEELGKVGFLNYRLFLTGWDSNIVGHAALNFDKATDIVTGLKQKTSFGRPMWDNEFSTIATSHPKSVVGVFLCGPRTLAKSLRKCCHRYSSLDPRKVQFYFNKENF
Luminol counter – luminol signal inhibition, Nox1 inhibitor counter-screen; HRP/luminol/H2O2 chemiluminescence counterscreen; inhibition, % at 6.7 µM; hit rate 0.4% among 16,000; also: reference of the scale not given here
PME-1 Maybridge – Maybridge compound blocking human PME-1; recombinant PME-1, FP-Rh probe fluorescence polarization; hit rate 0.5% among 16,000; inhibition, % at 9 µM; Q9Y570; AID 2291; in the data active = inhibition above about 30%
Numbers without * were called inactive; . = no result shown. Rule as the data show it, unless noted: active = inhibition above about 75%; inactive = the rest.

SMILES	NOTCH ag	Nox1 inhibitor	Luminol counter	PME-1 Maybridge
CC[n+]1c(C)csc1Nc1ccc(N2CC(C)OC(C)C2)cc1 (stereo unspecified)	0.2	104.6*	11.9	3.2
COC(=O)c1sccc1NNC(=O)CC#N	0.1	87.2*	14.7	3.0
O=C(NNc1ccc(-c2csnn2)cc1)c1ccc(Cl)cc1	-0.2	56.5	75.1*	6.4
CCO/C(C)=N/OC(=O)Nc1ccc(OC(F)(F)F)cc1	-0.6	-57.2	-0.6	0.6
S=C(Nc1ccc(Cl)cc1)Nc1ccc(-c2csnn2)cc1	0.1	3.1	-19.0	7.5
NC(=O)NC1CCCCCCC1	-0.8	-27.9	-1.6	-1.1
Nn1c(C(=O)NCc2cccnc2)nc2ccccc2c1=O	-0.6	-73.6	-1.6	-1.3
O=c1c(Cl)c2oc3ccccc3nc-2c2ccccc12	-0.5	90.1*	7.0	8.7
COc1ccccc1NS(=O)(=O)c1ccccc1[N+](=O)[O-]	0.1	-38.9	1.2	1.3
COc1ccc(Nc2nc(NC(=O)Nc3ccc(Cl)cc3)n[nH]2)cc1	-0.3	96.4*	21.1	-0.2
COCCCNC(=S)NNC(=S)Nc1ccccc1	0.0	90.8*	4.3	4.4
O=C(Oc1ccccc1N1CCOCC1)c1cccnc1Oc1ccccc1	1.3	79.2*	7.3	0.3
O=C(NC(=O)c1csnn1)Nc1ncccn1	0.2	31.9	1.3	-1.1
CCOC(=O)C(=CNNc1ccnc2cc(Cl)ccc12)C(=O)OCC	0.1	83.7*	3.1	7.8
O=c1[nH]c2ccccc2c(=O)n1CCSc1nc2ccccc2o1	-0.3	16.6	-5.5	7.2
CCOC(=O)C(=CNNc1ccccc1)C(=O)OCC	-0.7	-19.3	6.5	-0.4
CC(=O)c1csc(Nc2ccc(Cl)cc2)n1	2.2*	-27.0	2.8	5.3
CCOC(=O)C1CCN(c2ccccc2CN2CCCc3cc(C)ccc32)CC1	-0.3	20.2	-2.8	2.9
COc1ccccc1NS(=O)(=O)c1ccc(Cl)s1	.	-16.6	2.7	32.0*
Cn1c(=O)c2c(NCc3ccccc3)cc(=O)n(C)c2n(C)c1=O	8.5*	-48.1	3.8	-0.5
CC12CCC(=O)C=C1NC(=O)CC2 (stereo unspecified)	-1.0	-45.8	2.6	-2.2
Cn1cnc(S(=O)(=O)NCc2c(Cl)cccc2Oc2ccccc2)c1	-0.5	-8.1	-5.3	2.5
COc1cc(-c2nnc(SCC(=O)NC(=O)NCc3ccccc3)n2C)cc(OC)c1OC	-0.6	2.3	-6.4	7.2
ON/C=N/c1nnc(C(F)(F)F)s1	-0.1	80.3*	-4.0	1.8
COc1cc(/C=N\n2c(C)n[nH]c2=S)cc(OC)c1OC	0.4	53.0	100.9*	6.3
SMILES	NOTCH ag	Nox1 inhibitor	Luminol counter	PME-1 Maybridge
CCOC(=O)C1=C(Nc2ccc(OC(C)=O)cc2)C(=O)N(C(C)(C)C)C1	-0.2	83.5*	3.5	-2.1
CC1(C)c2cc(O)ccc2OC1N1CCOCC1 (stereo unspecified)	-0.2	85.3*	96.0*	5.0
Cc1ccc(CS(=O)(=O)c2cccs2)cc1	-0.6	2.4	-3.2	5.3
CC(C)(C)NC(=O)NCCO	-0.3	-55.9	0.2	1.1
O=C(Oc1ccccc1N1CCCCC1)c1ccco1	-5.5	82.8*	7.8	-2.0
Cc1onc(-c2ccccc2)c1C(=O)Oc1ccccc1N1CCOCC1	-0.2	-19.2	1.8	-1.7
FC(F)(F)c1ccc2c(c1)Nc1ccccc1S2	.	101.5*	10.3	4.2
O=C(Oc1ccccc1N1CCOCC1)c1cccs1	-0.3	98.3*	-1.0	1.0
CC1=C(C)CC(C(=O)N2CCN(Cc3c(F)cccc3Cl)CC2)C(C(=O)O)C1 (stereo unspecified)	0.4	-3.0	-0.7	1.1
NC(=O)C1=CN(Cc2c(Cl)cccc2Cl)CCC1C(F)(F)F (stereo unspecified)	-1.0	-18.4	4.4	-0.3
CSc1nn(-c2ccccc2)c[n+]1-c1ccccc1	-0.8	-15.9	-6.3	1.6
COCCCNC(=S)Nc1ccc(C)cc1	0.3	10.1	-5.0	0.4
CCC(=O)N1c2cc(Cl)ccc2-n2c(nn(C(=O)CC)c2=O)N1C(=O)CC	-0.9	88.5*	1.8	0.8
COc1ccc2c(c1)CCCN2Cc1c[nH]c2ccccc12	0.2	101.1*	-12.5	17.3
CCn1cc(C(=O)O)c(=O)c2cc(Cl)ccc21	-0.6	0.0	2.8	-1.4
